A selection: hits, their analogues and other compounds. The true share with any hit is near 5.7%.
D3 ag: activates the human D3 dopamine receptor; D3R DiscoveRx beta-arrestin cells, luminescence, 90 min; max activation, %; AID 652048; 410,000 compounds, 0.58% hits; in the data active = max activation above about 30%; note: 0% is about no effect
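Agonist mode: compounds and dopamine controls were applied to plated cells for 90 min at 37 degrees C after an overnight attachment at 1500 cells/well. Luminescent read-out followed 30 - 60 minutes at room temperature with DiscoveRx detection reagent.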
GLP-1R inv ag: inverse agonists of human GLP-1 receptor | HEK293 GLP-1R CRE-luciferase, luminescence, 24 h; GLP-1R form is constitutively active | Potency, µM (highest dose often 38.3 µM), for inactives: top-dose activity change, negative = inhibition, most hits filed as inhibitors | 410,000 compounds, 1.6% hits; note: potency is the fitted concentration of half-maximal effect; % is set by controls: 0 for no effect and ±100 for the full control effect; nearly all actives have a fitted effect of over 55% in size
Target sequence (P43220 whole entry, looked up): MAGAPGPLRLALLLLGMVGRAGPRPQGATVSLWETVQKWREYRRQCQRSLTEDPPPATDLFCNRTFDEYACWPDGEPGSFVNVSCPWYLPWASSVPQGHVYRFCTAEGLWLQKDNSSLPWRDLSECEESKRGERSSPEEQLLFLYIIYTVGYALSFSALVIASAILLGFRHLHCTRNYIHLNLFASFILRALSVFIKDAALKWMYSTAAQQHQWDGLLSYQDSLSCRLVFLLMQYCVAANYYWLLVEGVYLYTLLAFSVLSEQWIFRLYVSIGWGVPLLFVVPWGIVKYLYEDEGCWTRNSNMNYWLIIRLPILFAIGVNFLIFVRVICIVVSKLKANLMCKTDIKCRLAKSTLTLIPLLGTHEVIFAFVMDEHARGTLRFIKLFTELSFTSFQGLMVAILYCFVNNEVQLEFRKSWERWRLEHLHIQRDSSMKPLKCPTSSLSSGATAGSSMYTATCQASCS
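Inverse agonism was detected as reduced cAMP-driven luciferase luminescence after 24 h compound treatment. The cells were HEK293 clones expressing constitutively active human GLP-1R with the reporter. Reporter-only and GPR119 cell lines served as counterscreen controls.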
HEK293 tox: cytotoxic in the GLP-1 receptor inverse agonist counter-screen. HEK293 cAMP-luciferase reporter cells, luminescence, 24 h. Potency, µM (top dose mostly 38.3 µM), inactives show at the top dose activity change, negative = inhibition, most hits filed as inhibitors. 410,000 compounds, 0.13% hits;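 note: loss of luciferase light is scored as toxicity; potency is the fitted concentration of half-maximal effect; % is set by controls: 0 for no effect and ±100 for the full control effect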
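Compound-treated cells are incubated 24 hr at 37 deg C under 5% CO2 after a 12 hour attachment period, then luciferase detection reagent is added and luminescence is measured following 12 min at room temperature; lowered signal indicates toxicity.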
ClpP mod: qHTS Assay for Activators of ClpP | AID 651965, 2013 | Potency, µM (highest dose often 57.5 µM), for inactives: at the top dose activity change, negative = active | 340,000 compounds, 1.9% hits | ATP-dependent Clp protease proteolytic subunit (Bacillus subtilis (strain 168)), P80244 | purified B. subtilis ClpP, FRET peptide cleavage, 20 min; active = well fitted falling curve with a large enough effect; inconclusive = small, poorly fitted or top-dose-only effect; inactive = no such curve, though single readings can be large or run the other way; note: potency is the fitted concentration of half-maximal effect; the source files actives as falling curves though it sought activators and does not explain the sign; nearly all actives have a fitted effect of over 65% in size
Target sequence (P80244 whole entry, looked up): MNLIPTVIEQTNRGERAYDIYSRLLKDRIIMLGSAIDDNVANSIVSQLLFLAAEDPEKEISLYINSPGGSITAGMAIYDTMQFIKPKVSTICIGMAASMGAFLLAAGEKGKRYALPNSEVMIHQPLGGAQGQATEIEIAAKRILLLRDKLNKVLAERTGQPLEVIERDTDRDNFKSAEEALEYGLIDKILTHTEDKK
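Buffer: 100 mM Tris/HCl pH8, 100 mM KCl, 0.05% low protease BSA, 2.5% glycerol, 0.01% Tween-20. ClpP 10 microg/mL final; 20 min RT; delta FRET normalized to ADEP and DMSO controls.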
D3 antag: D3 dopamine receptor (human) antagonism | D3R cells, DiscoveRx beta-arrestin luminescence, antagonist mode; active compounds read low | max response, negative = inhibition, % | AID 652054 | P35462 | 360,000 compounds, 2.5% hits; in the data active = max response below about -50%; inconclusive = no clear call, values can overlap the other calls; note: % is set by controls: 0 for no effect and ±100 for the full control effect
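Cells plated overnight at 1500 cells/well, then exposed to library compounds with dopamine controls for 90 minutes at 37 degrees C. DiscoveRx reagent added for 30–60 minutes at room temperature; luminescence read, quantitative HTS format.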
GLP1R ag: agonists of human GLP-1 receptor; P43220; HEK293 GLP-1R CRE-luciferase, luminescence, 4-6 h; cells express a hypersensitive GLP-1R form; Potency, µM (highest dose often 45.6 µM), for inactives: at the top dose activation, actives largely listed as activators; 380,000 compounds, 0.007% hits; AID 624172; note: potency is the fitted concentration of half-maximal effect; % of control where 0% means no effect
Active calls of the source: *; ? = inconclusive; / = no result given; [ ] = another dose, or the depositor's remark. Unless noted, calls come from the whole dose curve; as a rule, active = well fitted curve in the direction sought with a large enough effect; inconclusive = small, poorly fitted or top-dose-only effect, or another doubt; inactive = no such curve, though single readings can be large; an effect the other way counts as inactive or inconclusive.

SMILES	D3 ag	GLP-1R inv ag	HEK293 tox	ClpP mod	D3 antag	GLP1R ag
COCOc1ccc(/C=C/C(=O)c2c(O)cc(OCOC)cc2OCOC)cc1	43*	?	2%	0%	31	6%
CCCCn1nc(NC(=O)CCC)c2cc3cc(OC)ccc3nc21	8	?	93%	32µM*	6	7%
COc1cc2ccccc2cc1C(=O)NC1CCCC1	1	?	-6%	0%	11	18%
COc1ccc(COC(=O)c2ccc(Cl)c(S(=O)(=O)N3CC(C)OC(C)C3)c2)cc1 (centres undefined)	5	8.9µM*	5%	-1%	15	4%
COc1ccccc1OCC(=O)N1CCC2(CC1)CC(=O)c1ccccc1O2	6	-7%	-5%	22µM*	-8	0%
Cn1c(=O)c2c(n3cnnc13)-c1ccccc1CC21CCCC1	3	0%	7%	-12%	-56*	2%
CSc1sccc1/C=N/O	14	1%	4%	1%	-55*	-3%
FC(F)Oc1ccc(NC(=S)NC2CCSc3ccccc32)cc1 (centres undefined)	-11	?	?	-1%	-27	-12%
Cc1ccccc1CSc1nc2cccnc2n1Cc1ccc(C(=O)NCCc2cccs2)cc1	-16	-19%	-3%	?	/	/
CC(=O)N1c2c(cc(Br)cc2S(=O)(=O)NCc2ccccc2Cl)CC1C (centres undefined)	-21	-12%	-5%	0%	/	3%
Cc1ccn2c(NC3CCCC3)c(-c3ccncc3)nc2c1	-1	?	6%	-4%	4	17%
COc1cc(-c2nc(-c3ccc(NC(=O)c4ccc(Br)o4)cc3)no2)cc(OC)c1OC	105*	-14%	?	-13%	39	-13%
C#Cc1ccc([C@@H]2C=C(C(=O)OCC=C)O[C@H](OCC)[C@H]2CCCO)cc1	12	?	-10%	2%	-26	5%
Cc1ccc(C)c(NC(=O)CSc2ncc3c(n2)-c2ccccc2N(Cc2ccccc2C)S3(=O)=O)c1	4	16%	-4%	19%	/	/
CCOC(=O)c1c(-c2ccccc2)csc1NC(=O)c1cccc(N2C(=O)CCC2=O)c1	62*	-15%	-19%	417%	44	-2%
CCN(CC)c1nc2cc(OC)ccc2cc1C#N	-1	-20%	3%	5%	32	12%
O=C(CN1CCc2ccccc2C1)NCC(=O)Nc1ccc(F)cc1	-6	-21%	17%	/	2	1%
O=C(CSc1n[nH]c(=O)n1C1CC1)Nc1ccccc1	3	38%	5%	0%	1	4%
CCOC(=O)CC(NS(=O)(=O)c1cc(-c2cc(C)no2)ccc1C)c1ccc(C)cc1 (centres undefined)	-17	?	-1%	-4%	/	/
COC(=O)c1[nH]c2ccc(C)cc2c1NC(=O)CN1CCN(c2ccc(F)cc2)CC1	3	4µM*	-17%	-4%	17	5%
Cc1ccc(NC(=O)CCc2c(C)nc3cc(-c4ccccc4)nn3c2C)cc1F	1	6%	-3%	28µM*	/	1%
CC(C)(Cc1ccccc1)NC(=O)C(=O)c1cn(CC(=O)N2CCOCC2)c2ccccc12	-10	?	-10%	1%	-70*	9%
O=C(N/N=C/c1cc(Br)cc(Cl)c1O)c1ccc2c(c1)OCO2	17	2.5µM*	?	/	-18	4%
CCOC(=O)[C@H]1[C@H]2COc3ccccc3[C@@H]2N2C(=O)c3cc(Br)ccc3NC(=O)[C@@]12C	-2	?	0%	1%	0	-1%
COc1cc(C(=O)N2CCN(C/C=C/c3ccccc3)CC2)cc(OC)c1OC	33*	-8%	-24%	0%	29	4%
SMILES	D3 ag	GLP-1R inv ag	HEK293 tox	ClpP mod	D3 antag	GLP1R ag
CCOc1ccc(CCNC(=O)c2cc3c(=O)n(C)c4ccccc4c3n2C)cc1OCC	4	8%	0%	-10%	/	2%
CCCN1CCC(N2CCN(c3cccc(C(F)(F)F)c3)CC2)CC1	-27	0%	-2%	1%	?	2%
CCOc1ccc(NC(=O)CC2C(=O)N(C)C(=S)N2CCCc2ccccc2)cc1 (centres undefined)	1	-14%	5%	-1%	0	-6%
O=C1Nc2ccc(F)cc2C12Nc1ccccc1-c1nnc(SCc3ccccc3)nc1O2 (centres undefined)	-37	?	2%	32%	-81*	-3%
O=C(CCNS(=O)(=O)c1ccc(Br)s1)Nc1ccc(Br)cc1	-6	?	-22%	2%	/	/
CCC(=O)Nc1ccc2c(c1)C(=O)N(C1CCCCC1)C2=O	-16	-7%	-7%	22µM*	7	-8%
O=C(CCN1CCOCC1)c1ccc(Br)cc1	-5	5%[0.307 µM]	-1%[0.307 µM]	-9%	15	-1%
CCCCNC(=O)c1nc(C2CCN(S(=O)(=O)c3ccc(OC(F)(F)F)cc3)CC2)oc1-c1ccccc1	-8	-8%	-10%	?	-24	/
CN(C(=O)c1ccc(NC(=O)Cc2ccc(NC(=O)C3CCN(S(=O)(=O)c4cccc([N+](=O)[O-])c4)CC3)cc2)cc1)C1CCCC1	-3	15%	-1%	-3%	-26	4%
COc1ccc(-n2ncc(C(C)NS(=O)(=O)c3cccs3)c2C)cc1 (centres undefined)	-2	-20%	1%	-4%	-76*	6%
OC(CNCCNc1ncccc1C(F)(F)F)Cn1ccc2ccccc21 (centres undefined)	-13	10µM*	-5%	-1%	?	22%
COc1ccc(C(CNC(=O)c2ccc(-c3ccccc3Cl)o2)N2CCCC2)cc1 (centres undefined)	-2	?	?	-20%	-121*	29%
CCc1ccc(OCC(=O)Nc2cc(-c3nc4cc(C)ccc4o3)ccc2C)cc1	6	18%	-7%	4µM*	/	3%
O=S(Cc1ccc(Br)cc1)Cc1nnc(SCc2c(F)cccc2Cl)n1-c1ccccc1 (centres undefined)	-2	?	?	32µM*	?	-4%
CC(C)(C)n1nnnc1C(c1cc2ccccc2o1)N1CCCCC1 (centres undefined)	2	-11%	-12%	1%	3	7%
